Among all 310,000 compounds or so, about 1,200 (0.39%) were called active. Only a sample is shown. Potency and affinity values are given separately. Values without a mark were called inactive. No rule for the calls is given here.

Sequence of Large T antigen (Simian virus 40) (P03070 whole entry, looked up): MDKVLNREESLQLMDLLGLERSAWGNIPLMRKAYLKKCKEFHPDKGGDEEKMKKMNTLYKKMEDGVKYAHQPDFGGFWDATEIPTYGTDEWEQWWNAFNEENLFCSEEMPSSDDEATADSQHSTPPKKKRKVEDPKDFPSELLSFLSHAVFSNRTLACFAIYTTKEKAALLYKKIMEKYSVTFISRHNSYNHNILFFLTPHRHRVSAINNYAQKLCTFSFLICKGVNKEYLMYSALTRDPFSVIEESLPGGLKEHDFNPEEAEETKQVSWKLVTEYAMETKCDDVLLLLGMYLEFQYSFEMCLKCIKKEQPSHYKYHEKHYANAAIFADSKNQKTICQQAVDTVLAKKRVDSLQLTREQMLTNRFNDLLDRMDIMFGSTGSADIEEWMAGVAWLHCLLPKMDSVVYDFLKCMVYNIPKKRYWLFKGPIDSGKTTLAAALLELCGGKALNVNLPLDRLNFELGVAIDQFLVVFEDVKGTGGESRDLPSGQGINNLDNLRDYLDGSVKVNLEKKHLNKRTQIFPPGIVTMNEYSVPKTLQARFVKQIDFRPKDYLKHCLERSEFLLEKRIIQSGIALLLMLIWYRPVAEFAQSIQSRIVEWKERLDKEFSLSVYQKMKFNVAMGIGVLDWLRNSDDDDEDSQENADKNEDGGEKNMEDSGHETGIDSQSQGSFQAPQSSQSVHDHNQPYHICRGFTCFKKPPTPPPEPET

The assay addresses Large T antigen (Simian virus 40) (UniProt P03070). Description: SV40 large T antigen inhibitors, biochemical (AID 1903). Conditions: SV40 large T antigen ATPase/helicase inhibition assay; at 20 µM; active compounds read high.
For the molecule `O=C(O)c1nn2c(c1Br)NC(c1ccccc1)CC2C(F)(F)F` (stereo not drawn), the inhibition (as a rule, the drop in the measured response relative to a control, in per cent) is 3.96%.

In the case of `COc1ccc(C(=O)NNC(=O)C2CCCN(C3CC(=O)N(c4ccccc4)C3=O)C2)cc1` (stereo not drawn), the inhibition was 9.48%.

For `C/C(=N/NC(=O)NC12CC3CC(CC(C3)C1)C2)c1ccccc1`, the inhibition was 6.61%.

As to `Cn1c(=O)c2c(ncn2CC(O)CNc2ccc(F)cc2)n(C)c1=O` (stereo not drawn), the inhibition is 5.3%.

Regarding `Cc1ccc(NCC(O)Cn2cnc3c2c(=O)n(C)c(=O)n3C)cc1` (stereo not drawn), the inhibition was 16.6%.

Regarding `CCOC(=O)C1CCN(C(=S)Nc2ccccc2)CC1`, the inhibition is 11.3%.

Take `CCOC(=O)C1=C(C)NC(c2cccs2)C(=O)N1` (stereo not drawn): the inhibition is 6.75%.

As to `Cc1c(C(=O)OCC(C)C)[nH]c2c1C(=O)CC(c1cccs1)C2` (stereo not drawn), the inhibition was 22.8%.

Regarding `COc1ccccc1N/N=C/c1ccc2c(c1)OCO2`, the inhibition is 5.16%.

As to `CCN(CC)C(=O)Nc1ccccc1C`, the inhibition is 3.88%.

As for `COc1ccccc1-c1cn[nH]c1-c1ccc(O)cc1O`, the inhibition was 36.1%.

In the case of `COc1ccc(-c2cn[nH]c2-c2ccc(O)cc2O)cc1`, the inhibition was 25.6%.

As to `CC/C(=N/O)C(=O)c1ccc(Br)cc1`, the inhibition was 8.42%.

Turning to `Cc1ccccc1NC(=O)COC(=O)/C=C/c1cccc(C(F)(F)F)c1`, the inhibition is 3.86%.

Turning to `O=[N+]([O-])c1cc(S(=O)(=O)NC2=NCCCCC2)ccc1Cl`, the inhibition was 6.57%.

As to `O=Nc1ccc(NOC(=O)c2ccccc2)cc1`, the inhibition was 19.7%.

With `O=C(N=Nc1ccc(NOC(=O)c2ccccc2Br)cc1)c1ccccc1O`, the inhibition is 11.6%.

Turning to `CCc1ccccc1N1CC(C(=O)O)CC1=O` (stereo not drawn), the inhibition is -0.59%.

With `O=C(O)C1CCN(C(=O)c2cccc3ccccc23)CC1`, the inhibition was 4.64%.

Consider `Cc1cc(N2CCOCC2)nc2ccc(NC(=S)NC(C)C)cc12`, for which the inhibition is 4.55%.

In the case of `COc1ccc(NC(=O)/C=C/c2cc(OC)c(OC)c(OC)c2)cn1`, the inhibition is 7.41%.

As to `CS(=O)(=O)N(CC(=O)NC1CC1)C1CCCCC1`, the inhibition is 7.67%.

Take `Cc1csc(-c2cnn(-c3ccccc3)c2NC(=O)c2cccc(C(F)(F)F)c2)n1`: the inhibition was 0.685%.

As for `O=S(=O)(c1ccc(N2CCOCC2)c(Cl)c1)N1CCOCC1`, the inhibition is 7.49%.

With `O=[N+]([O-])c1cc(S(=O)(=O)N2CCOCC2)ccc1N1CCCC1`, the inhibition was -2.39%.

As for `Cc1ccc(C)n1-c1cc(S(=O)(=O)N2CCOCC2)ccc1N1CCCC1`, the inhibition is 1.24%.

With `N#Cc1cc(S(=O)(=O)N2CCOCC2)ccc1N1CCOCC1`, the inhibition is 7.94%.

Regarding `CCSC1=C(C#N)C(c2cccc(Br)c2)CC(=O)N1` (stereo not drawn), the inhibition was 1.17%.

Values taken from PubChem BioAssay AID1903 (Southern Research Specialized Biocontainment Screening …, 2009).
